This is a sample that favours compounds with a hit; in the whole collection about 6.4% have one here.
Luc counter: blocks Kinase-Glo luciferase, a counter-screen artifact; Potency, µM (doses to about 38.3 µM), actives largely listed as inhibitors; 0.28% of 200,000 active; Kinase-Glo luciferase, ATP luminescence, 8 min; Q27757; also: nearly all actives have a fitted effect of over 60% in size
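Compounds were added to a substrate mix at pH 7.2 (50 mM imidazole, 10 uM ATP, within the enzyme's linear range), followed by Kinase-Glo detection reagent; luminescence was measured after 8 minutes at ambient temperature.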
RORgamma inh: inhibitors of mouse ROR gamma transcriptional activity; P51450; Potency, µM (top dose mostly 53.6 µM), hits mostly inhibitors; 5.4% of 310,000 active; AID 2551; Drosophila S2 Gal4-RORgamma UAS-luciferase reporter, 20 h; also: nearly all actives have a fitted effect of over 60% in size
Target sequence (P51450 whole entry, looked up, the tested form may be a part): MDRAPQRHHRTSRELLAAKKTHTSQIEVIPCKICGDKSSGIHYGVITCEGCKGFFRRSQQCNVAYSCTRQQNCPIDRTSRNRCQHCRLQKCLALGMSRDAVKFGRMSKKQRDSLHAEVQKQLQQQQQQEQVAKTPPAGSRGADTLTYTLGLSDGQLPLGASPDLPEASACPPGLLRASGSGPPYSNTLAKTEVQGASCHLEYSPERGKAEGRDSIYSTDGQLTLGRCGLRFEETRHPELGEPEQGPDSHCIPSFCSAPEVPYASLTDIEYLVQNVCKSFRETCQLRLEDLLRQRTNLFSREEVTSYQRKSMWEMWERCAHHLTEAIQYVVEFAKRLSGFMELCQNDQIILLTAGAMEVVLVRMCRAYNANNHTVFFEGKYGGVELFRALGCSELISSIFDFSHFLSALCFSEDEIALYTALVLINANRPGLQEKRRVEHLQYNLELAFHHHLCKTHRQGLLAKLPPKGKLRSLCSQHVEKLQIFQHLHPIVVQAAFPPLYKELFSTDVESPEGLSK
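ROR gamma transcriptional activity was tracked as Gal4-UAS luciferase output in stably transfected Drosophila Schneider cells, with compound added 1 hr before 700 uM copper sulfate induction and a 20 hr ambient-temperature incubation.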
Gal4-VP16 FLuc: inhibits Gal4-VP16 luciferase reporter, ROR gamma counter-screen; Drosophila S2 Gal4-VP16 UAS-luciferase, luminescence, 20 h; Potency, µM (highest dose often 53.6 µM), hits mostly inhibitors; 3.5% of 310,000 active;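 also: Gal4-VP16 expression switched on by copper sulfate through the metallothionein promoter; nearly all actives have a fitted effect of over 50% in size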
Each line names hits and unclear results; the compound was inactive in the other large screens; ! = a repeat was not active. Calls follow the shape of the dose curve; as a rule, active = well fitted curve in the direction sought with a large enough effect; inconclusive = small, poorly fitted or top-dose-only effect, or another doubt; inactive = no such curve, though single readings can be large; an effect the other way counts as inactive or inconclusive.

O=C(COC(=O)C1C2CC3OC(=O)C1C3C2)Nc1ccc(Br)cc1 (configuration not stated)	none (no result: Luc counter)
COc1ccc(C(=O)Nc2ccccc2C(=O)N2CCOCC2)cc1Br	none (no result: Luc counter)
CC1CCCC(NC(=S)NC(=O)c2cncc(Br)c2)C1C (configuration not stated)	RORgamma inh 2.82µM, Gal4-VP16 FLuc 5.62µM
CC(C)C(=O)N[C@H]1CCCN1C(=O)/C=C\c1ccccc1	none (no result: Luc counter)
CC12CCC=CC1C(c1ccc3ccccc3c1C=Cc1ccccc1)N(Cc1ccccc1)C2=O (configuration not stated)	none (no result: Luc counter)
CCn1c(NCc2cccs2)nc2ccccc21	none
Oc1[nH]c2ccc(Br)cc2c1N=NC(=S)N1CCOCC1	RORgamma inh 1.6µM, Gal4-VP16 FLuc 1.6µM (no result: Luc counter)
Cc1cc(C(=O)CSc2nnc(-c3ccco3)o2)c(C)n1Cc1ccco1	none
Cc1nn(-c2ccccn2)c2c1C(c1ccccc1Cl)C1=C(N2)c2ccccc2C1=O (configuration not stated)	RORgamma inh 2.82µM, Gal4-VP16 FLuc inconclusive
Cc1cc(C)c(NC(=S)NC(=O)c2c(Cl)c(C)nn2C)c([N+](=O)[O-])c1	RORgamma inh 20µM, Gal4-VP16 FLuc inconclusive
O=c1c2c(nc3c(-c4ccccc4)c[nH]n13)CCCC2	RORgamma inh 10µM, Gal4-VP16 FLuc inconclusive
COc1ccccc1NC(=O)C1=C(C)N(c2ccccc2)C(=S)NC1c1cccc(C(F)(F)F)c1 (configuration not stated)	none
CSCCC=O	none (no result: Luc counter)
CCOC(=O)c1ccc(NC(=O)c2nc[nH]c2C(=O)N2CCN(C(=O)OC(C)(C)C)CC2)cc1	none (no result: Luc counter)
CCNC(=S)N/N=C/c1ccc(OCc2ccc(C(=O)OC)cc2)cc1	RORgamma inh 3.2µM, Gal4-VP16 FLuc inconclusive
O=C(COc1cccc(Cl)c1)NNC(=S)Nc1ccccc1	RORgamma inh 0.891µM, Gal4-VP16 FLuc 1µM
COC(=O)c1cn(C(=O)c2ccc(OC)cc2)c2ccccc12	none (no result: Luc counter)
Cc1cccc(N2C(=S)NC3c4ccccc4OC2(C)C3C(=O)N(C)C)c1 (configuration not stated)	none
Cc1ccc(-n2cc[nH]c2=S)cc1C	RORgamma inh 0.05µM
COc1ccccc1/C=C1/SC(=S)N(CCC(=O)Nc2cccnc2)C1=O	none (no result: Luc counter)
Cc1oc(-c2ccoc2)nc1CN(CC1CCC(=O)N1)C(C)C (configuration not stated)	none
COc1nccnc1NS(=O)(=O)c1ccc(NC(=S)NC(=O)c2ccccc2)cc1	none
O=C(N/N=C/c1c[nH]c2ccccc12)c1[nH]c2ccc(Br)cc2c1-c1ccccc1	RORgamma inh 16µM, Gal4-VP16 FLuc inconclusive
O=[N+]([O-])c1cccc(/C=C/C=N/Nc2nc(N3CCCCC3)nc(N3CCCCC3)n2)c1	RORgamma inh 7.9µM
COc1cc(OC)cc(C(=O)Nc2ccccc2N2CCOCC2)c1	none
COC(=O)c1ccccc1NC(=S)NC(NC(=O)c1ccccc1[N+](=O)[O-])C(Cl)(Cl)Cl (configuration not stated)	RORgamma inh 12.6µM, Gal4-VP16 FLuc inconclusive
Cc1nc2ccccc2n1CC(=O)NC1CCCC1	none
O=C(/C=N/NC(=O)c1ccccc1Br)c1ccccc1	RORgamma inh inconclusive
CC(=O)c1sc(NC(=O)C2(F)C(F)(F)C(F)(F)C(F)(F)C(F)(F)C2(F)F)nc1C	RORgamma inh 3.98µM, Gal4-VP16 FLuc 3.55µM
Cc1c2ccccc2cc(Cc2ccccc2)[n+]1C	none (no result: Luc counter)
O=C(CCc1cn(Cc2ccc(F)cc2)c2ccccc12)N1CCOCC1	Gal4-VP16 FLuc inconclusive (no result: Luc counter)
COc1cccc(OC)c1C(=O)NNS(=O)(=O)c1ccc2ccccc2c1	none (no result: Luc counter)
CC(C)OCCCNC(=S)NNC(=O)c1ccc(Cl)c(Cl)c1	RORgamma inh 14.1µM, Gal4-VP16 FLuc inconclusive
O=C(CNCc1ccccc1)Nc1cccc(Cl)c1Cl	none (no result: Luc counter)
O=C1N/C(=N/N=C/c2ccccc2O)SC1Cc1ccc(F)cc1 (configuration not stated)	RORgamma inh 2.82µM, Gal4-VP16 FLuc 8.91µM (no result: Luc counter)
OCCC1CN(Cc2ccccc2-c2ccco2)CCN1Cc1ccccc1 (configuration not stated)	none (no result: Luc counter)
COc1cccc(NC(=O)Cn2c(=O)n(C)c(=O)c3sc4c(c32)COC(C)(C)C4)c1	none (no result: Luc counter)
CCOc1cc(/C=N/NC(=O)C(C)Sc2ccccc2)ccc1O (configuration not stated)	none
COc1cc(C(=O)N(C)CCOc2ccc(C)cc2)ccc1OC1CCN(C(C)=O)CC1	none (no result: Luc counter)
O=C(c1ccc2nc(N3CCOCC3)sc2c1)N1CCC(Cc2ccccc2)CC1	RORgamma inh inconclusive, Gal4-VP16 FLuc 0.22µM
O=C(CC(=O)Nc1ccccn1)Nc1ccccn1	none
CCc1cc2c(=O)c(-c3nc(C)cs3)coc2cc1O	none (no result: Luc counter)
Cc1ccnc(Nc2nc(-c3ccc(O)c(O)c3)cs2)c1	RORgamma inh 11.2µM, Gal4-VP16 FLuc 5.62µM (no result: Luc counter)
O=C(O)CCC(=O)NNC(=O)COc1cccc(Cl)c1	none (no result: Luc counter)
Oc1ccc(-c2n[nH]c(=S)n2-c2ccc3c(c2)OCCO3)cc1	none
COc1ccc2nc3c(c(-c4ccccc4)c2c1)CCC3	RORgamma inh 11.2µM, Gal4-VP16 FLuc 17.8µM!
CCCCNC(=S)N(C)/N=C/c1ccc(OCC(=O)Nc2c(C)cc(C)cc2C)c(OC)c1	none
O=C(COc1ccccc1)Nc1ccc2oc(=O)ccc2c1	none (no result: Luc counter)
